Data: PubChem BioAssay AID1159580 (chemical genetic matrix, 2015)
In all, about 5,500 compounds went through this assay and about 2,000 (36%) were called active. Roughly 18% stayed inconclusive and do not appear here. No stated cut-off is given here; in the data, active means normalized growth mostly below about 0.91 (no sharp cut-off); inconclusive means no clear call, values can overlap the other calls; inactive means mostly above about 0.92. Some of the results follow.

Experiment: chemical genetic growth profiling, strain panel (AID 1159580);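 further: tested at 20 µM; growth read once vehicle control cultures reached saturation at 30 °C; 1 = growth at the plate median or of vehicle wells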
Settings: S. cerevisiae deletion strains, growth OD
[1] = locus YAL013W, strain DEP1, stronger effect = lower value
[2] = locus YDR150W, strain NUM1, stronger effect = lower value
[3] = locus YGR078C, strain PAC10, stronger effect = lower value
[4] = locus YMR307W, strain GAS1, stronger effect = lower value
[5] = locus YPL241C, strain CIN2, stronger effect = lower value
[6] = locus YBR229C, strain ROT2, stronger effect = lower value
[7] = locus YCL061C, strain MRC1, stronger effect = lower value
[8] = locus YDL101C, strain DUN1, stronger effect = lower value
[9] = locus YEL061C, strain CIN8, stronger effect = lower value
[10] = locus YHR030C, strain SLT2, stronger effect = lower value
[11] = locus YHR087W, strain rtc3, stronger effect = lower value
[12] = locus YJR043C, strain POL32, stronger effect = lower value
[13] = locus YJR075W, strain HOC1, stronger effect = lower value
[14] = locus YKL190W, strain CNB1, stronger effect = lower value
[15] = locus YLR039C, strain RIC1, stronger effect = lower value
[16] = locus YLR058C, strain SHM2 (second series), stronger effect = lower value
[17] = locus YLR085C, strain ARP6, stronger effect = lower value
[18] = locus YLR262C, strain YPT6, stronger effect = lower value
[19] = locus YML094W, strain GIM5, stronger effect = lower value
[20] = locus YMR219W, strain ESC1, stronger effect = lower value
[21] = locus YMR263W, strain SAP30, stronger effect = lower value
[22] = locus YNL153C, strain GIM3, stronger effect = lower value
[23] = locus YNL298W, strain CLA4 (second series), stronger effect = lower value
[24] = locus YNL322C, strain KRE1, stronger effect = lower value
[25] = locus YNR030W, strain Alg12, stronger effect = lower value
[26] = locus YPL055C, strain LGE1, stronger effect = lower value
[27] = locus YPR135W, strain CTF4, stronger effect = lower value
[28] = locus YJL187C, strain SWE1, stronger effect = lower value
[29] = locus YOL006C, strain TOP1, stronger effect = lower value
[30] = locus YGR229C, strain SMI1, stronger effect = lower value
[31] = locus YNL128W, strain TEP1, stronger effect = lower value

Measured: normalized growth

O=[N+]([O-])c1ccc2nc(N3CCNCC3)ccc2c1
inactive: [1] 0.999 | locus YAL040C, strain CLN3, stronger effect = lower value 0.985 | locus YCL061C, strain MRC1 (second series), stronger effect = lower value 0.995 | [2] 0.994 | locus YDR363W, strain ESC2, stronger effect = lower value 1.04 | locus YER002W, strain NOP16, stronger effect = lower value 1.01 | [3] 1 | [4] 1 | locus YNL175C, strain NOP13, stronger effect = lower value 1 | locus YNL197C, strain WHI3, stronger effect = lower value 1 | locus YNL224C, strain SQS1, stronger effect = lower value 1.01 | locus YOR083W, strain WHI5 (second series), stronger effect = lower value 1.01 | [5] 1.01

CC(=O)Nc1cc([N+](=O)[O-])ccc1-n1cc(C)c(C(F)(F)F)n1
inactive: [1] 0.966 | [6] 0.985 | [7] 0.978 | [8] 0.986 | [2] 0.947 | [9] 0.998 | [3] 0.996 | [10] 0.871 | [11] 0.982 | [12] 1 | [13] 0.973 | [14] 0.992 | [15] 0.935 | [16] 0.988 | [17] 0.94 | [18] 0.928 | [19] 0.963 | [20] 0.988 | [21] 0.917 | [22] 0.985 | [23] 0.962 | [24] 0.981 | [25] 0.962 | [26] 0.931 | [5] 1.03 | [27] 0.905

O=[N+]([O-])c1ccc(SC2=NCCN2)c(Cl)c1
inactive: [1] 0.994 | [6] 1 | [8] 0.987 | [2] 0.985 | [9] 0.978 | [3] 0.987 | [10] 1.03 | [11] 1.01 | [28] 0.98 | [12] 0.964 | [13] 0.952 | [14] 0.994 | [15] 1 | [16] 0.992 | [17] 0.965 | [18] 1 | [19] 0.972 | [20] 0.977 | [21] 1.01 | [22] 1.02 | [23] 1.03 | [24] 0.984 | [25] 0.995 | [29] 1 | [26] 1.03 | [5] 0.985 | [27] 1.09

O=[N+]([O-])c1ccc2nsnc2c1
inactive: [2] 0.825 | [30] 0.979 | [15] 0.795 | [18] 0.83 | [24] 0.999
active: [1] 0.836 | [6] 0.643 | [8] 0.583 | [9] 0.626 | [3] 0.699 | [10] 0.109 | [11] 0.649 | [12] 0.828 | [13] 0.55 | [14] 0.604 | [16] 0.824 | [17] 0.227 | [19] 0.533 | [20] 0.833 | [21] 0.8 | [31] 0.304 | [22] 0.738 | [23] 0.361 | [25] 0.534 | [29] 0.496 | [26] 0.805 | [5] 0.286 | [27] 0.233

COC(=O)c1cc([N+](=O)[O-])ccc1NC(C)=O
inactive: [1] 0.986 | [6] 1 | [7] 0.997 | [8] 1.01 | locus YDL134C, strain PPH21, stronger effect = lower value 1.01 | [2] 0.989 | [9] 0.989 | [3] 1 | [30] 1 | [10] 0.929 | [11] 1.02 | [28] 0.998 | [12] 0.994 | [13] 1.03 | [14] 0.995 | [15] 1.05 | [16] 0.996 | [17] 0.977 | [18] 1.03 | [19] 1.02 | [20] 0.999 | [21] 0.979 | [4] 0.998 | [31] 1.01 | [22] 0.986 | [23] 0.958 | [24] 1.01 | [25] 1 | [26] 0.983 | [5] 1.03 | [27] 0.992
